Experiment in all cases: NCI-60 one-dose screen, 48 h (100 = growth as untreated, 0 = no growth, -100 = all killed)
The subject of one assay is HCT-15 colon. Particulars: 10 µM.
In another assay the test system is HT29 colon. The settings on record: 10 µM.
Another assay has as its system SNB-19 CNS. The settings on record: 10 µM.
The subject of another assay is U251 CNS. The settings on record: 10 µM.
Another assay relates to PC-3 prostate. The settings on record: 10 µM.
For the next assay, the system named is SK-MEL-5 melanoma. Particulars: 10 µM.
The test system of the next assay is UACC-62 melanoma. Particulars: 10 µM unless noted.
The subject of the next assay is LOX IMVI melanoma. Particulars: 10 µM.
In a further assay the test system is SK-MEL-28 melanoma. Particulars: 10 µM.
The subject of a further assay is SK-MEL-2 melanoma. Particulars: 10 µM.
The subject of a further assay is EKVX NSCLC. The settings on record: 10 µM.
The next assay concerns SN12C renal. Particulars: 10 µM.
Another assay concerns UO-31 renal. The settings on record: 10 µM.
The subject of another assay is TK-10 renal. Particulars: 10 µM unless noted.
The next assay has as its system ACHN renal. Particulars: 10 µM.
For a further assay, the system named is CAKI-1 renal. Particulars: 10 µM.
In another assay the test system is A498 renal. Particulars: 10 µM.
The test system of another assay is CCRF-CEM leukemia. Particulars: 10 µM.
The next assay relates to MOLT-4 leukemia. The settings on record: 10 µM.
In the next assay the test system is SNB-75 CNS. Particulars: 10 µM.

Compounds without any hit were thinned out: in the full panel of roughly 83,000, 20% have a hit.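 Step 1: grow cells in 96-well plates. Step 2: add test compound at a single concentration. Step 3: incubate 48 h. Step 4: record percent growth.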 Values without a mark were called inactive. The source made the active and inactive calls. The calls were made as follows: active = growth percent below 10; inactive = the rest.

Turning to `FC(F)(F)c1ccc2c(c1)N(CCCN1CCN(C3CC3)CC1)c1ccccc1S2`, the growth with HCT-15 colon is 68.7%; in the assay on HT29 colon, 36.1%; with SNB-19 CNS it was 43%; with U251 CNS it was 25.8%; in the assay on PC-3 prostate it was 48.5%; with SK-MEL-5 melanoma, 81%. Moreover, the growth is 54% with UACC-62 melanoma; 37.6% in the assay on LOX IMVI melanoma; 93.8% with SK-MEL-28 melanoma; 90.4% with SK-MEL-2 melanoma; 86.8% in the assay on EKVX NSCLC; 47.7% with SN12C renal. Moreover, the growth with UO-31 renal was 17.6%; in the assay on TK-10 renal, 80%; in the assay with ACHN renal, 78.1%; with CAKI-1 renal, 17.3%; with A498 renal it was 9.76% (active); in the assay with CCRF-CEM leukemia, 26.5%. In addition, the growth with MOLT-4 leukemia was 34%.

`Nc1ccccc1SC(CC(=O)c1ccccc1)c1c(Cl)cccc1Cl` (configuration not stated): the growth was 44.5% in the assay on HCT-15 colon; 42.5% in the assay with HT29 colon; 70.6% in the assay with SNB-75 CNS; 27% in the assay on U251 CNS; 81.4% with SK-MEL-5 melanoma; 73.9% in the assay with UACC-62 melanoma. Moreover, the growth is 90.8% with SK-MEL-28 melanoma; 91.6% in the assay on SK-MEL-2 melanoma; 62.9% in the assay with SN12C renal; 58.1% with UO-31 renal; 69.4% with ACHN renal; 76.9% in the assay with CAKI-1 renal. In addition, the results for the growth in the assay with A498 renal and in the assay with MOLT-4 leukemia were 79.1% and 17.2%, respectively.

As to `Cc1ccc(O)c(C(=O)c2ccccc2)c1`, the growth in the assay with HCT-15 colon was 104%; in the assay on HT29 colon it was 104%; with SNB-19 CNS, 92.2%; in the assay on U251 CNS it was 105%; in the assay on PC-3 prostate it was 101%; in the assay with SK-MEL-5 melanoma it was 105%. The growth in the assay with UACC-62 melanoma is 96.6%; in the assay on LOX IMVI melanoma, 99.3%; with SK-MEL-28 melanoma it was 110%; in the assay on SK-MEL-2 melanoma, 107%; in the assay with EKVX NSCLC it was 103%; with SN12C renal it was 100%. Moreover, the growth was 97.2% in the assay on UO-31 renal; 111% with TK-10 renal; 104% with ACHN renal; 104% in the assay with CAKI-1 renal; 78.7% in the assay on A498 renal; 55.8% in the assay with CCRF-CEM leukemia. In addition, in the assay with MOLT-4 leukemia, the growth is 112%.

Consider `Cc1cc(=O)cc(C)n1-c1ccccc1`, for which the growth with HCT-15 colon was 104%; in the assay with HT29 colon it was 101%; with SNB-19 CNS it was 99.8%; in the assay with U251 CNS, 101%; in the assay with PC-3 prostate it was 93.6%; in the assay with SK-MEL-5 melanoma, 106%. The growth was 99% in the assay on UACC-62 melanoma; 98.9% with LOX IMVI melanoma; 104% in the assay with SK-MEL-28 melanoma; 104% in the assay on SK-MEL-2 melanoma; 107% in the assay with EKVX NSCLC; 89.3% in the assay on SN12C renal. Besides, the growth in the assay with UO-31 renal was 90%; in the assay on TK-10 renal it was 96.3%; in the assay on ACHN renal it was 102%; in the assay with CAKI-1 renal, 95%; in the assay on A498 renal, 103%; in the assay with CCRF-CEM leukemia it was 92.4%. For the same compound, the growth with MOLT-4 leukemia was 102%.

With `Cc1cc(N)ccc1-c1ccc(N)cc1C`, the growth is 97.6% in the assay on HCT-15 colon; 102% in the assay with HT29 colon; 107% with SNB-19 CNS; 110% in the assay with U251 CNS; 73.8% in the assay with PC-3 prostate; 99.7% in the assay on SK-MEL-5 melanoma. In addition, the growth with UACC-62 melanoma was 104%; in the assay with SK-MEL-28 melanoma it was 104%; in the assay with SK-MEL-2 melanoma, 86.3%; with EKVX NSCLC, 106%; in the assay on SN12C renal, 98.5%; in the assay with UO-31 renal, 77.1%. Further, the growth was 111% with TK-10 renal; 99.1% in the assay with ACHN renal; 94.8% with CAKI-1 renal; 97.1% in the assay with A498 renal; 105% in the assay with CCRF-CEM leukemia; 103% in the assay on MOLT-4 leukemia.

Turning to `Cc1cc(O)ccc1O`, the growth was 108% with HCT-15 colon; 114% in the assay on HT29 colon; 112% in the assay on SNB-19 CNS; 107% with U251 CNS; 97.7% in the assay on PC-3 prostate; 88.6% in the assay on SK-MEL-5 melanoma. In addition, the growth in the assay on UACC-62 melanoma is 80.8%; in the assay on LOX IMVI melanoma, 92.5%; in the assay on SK-MEL-28 melanoma it was 108%; in the assay on EKVX NSCLC, 94.6%; with SN12C renal, 95.3%; with UO-31 renal it was 94.4%. Moreover, the growth was 123% with TK-10 renal; 105% in the assay on ACHN renal; 103% in the assay on A498 renal; 19.1% in the assay on CCRF-CEM leukemia; 65% in the assay on MOLT-4 leukemia.

Take `C#CCSc1nnnn1-c1ccc(Br)c(C)c1`: the growth in the assay on HCT-15 colon is 95.4%; with HT29 colon it was 89.7%; with SNB-19 CNS, 86.4%; with U251 CNS, 81.8%; in the assay with PC-3 prostate, 99.7%; in the assay with SK-MEL-5 melanoma, 88.3%. Moreover, the growth in the assay with UACC-62 melanoma was 65.6%; with LOX IMVI melanoma, 97.4%; in the assay with SK-MEL-28 melanoma, 124%; in the assay with SK-MEL-2 melanoma, 86.9%; in the assay with EKVX NSCLC, 35.7%; in the assay on SN12C renal, 71.8%. Further, the growth with UO-31 renal was -93.1% (active); in the assay on TK-10 renal, 111%; in the assay with ACHN renal, 92.5%; with A498 renal it was 124%; in the assay with CCRF-CEM leukemia, 87.5%; in the assay on MOLT-4 leukemia, 88.4%.

In the case of `CC(=O)NC(N)=S`, the growth was 109% with HCT-15 colon; 97.7% in the assay on HT29 colon; 101% with SNB-19 CNS; 105% in the assay with U251 CNS; 92.6% in the assay on PC-3 prostate; 107% with SK-MEL-5 melanoma. Moreover, the growth in the assay with UACC-62 melanoma was 109%; in the assay on LOX IMVI melanoma it was 102%; with SK-MEL-2 melanoma, 111%; in the assay on EKVX NSCLC it was 118%; in the assay with SN12C renal, 104%; in the assay on TK-10 renal it was 100%. In addition, the growth in the assay with ACHN renal was 104%; in the assay on CAKI-1 renal it was 100%; with A498 renal it was 112%; in the assay on CCRF-CEM leukemia, 86.7%; in the assay with MOLT-4 leukemia it was 77.4%.

With `O=C(O)c1ccccc1NCc1ccco1`, the growth was 108% with HCT-15 colon; 98.7% with HT29 colon; 108% with SNB-19 CNS; 103% in the assay on U251 CNS; 111% with PC-3 prostate; 100% in the assay with SK-MEL-5 melanoma. Besides, the growth with UACC-62 melanoma is 101%; in the assay on LOX IMVI melanoma it was 93.5%; in the assay on SK-MEL-28 melanoma, 111%; with EKVX NSCLC, 103%; with SN12C renal it was 99.8%; with TK-10 renal it was 64.7%. Further, the growth with ACHN renal was 115%; with A498 renal it was 99.9%; in the assay on CCRF-CEM leukemia, 98.6%; in the assay with MOLT-4 leukemia, 104%.

The values above are taken from PubChem BioAssay (NCI).
